ClpP mod: qHTS Assay for Activators of ClpP; ATP-dependent Clp protease proteolytic subunit (Bacillus subtilis (strain 168)), P80244; purified B. subtilis ClpP, FRET peptide cleavage, 20 min; Potency, µM (doses to about 57.5 µM), for the others: at the highest dose activity change, negative = active; hit rate 1.9% among 340,000; active = well fitted falling curve with a large enough effect; inconclusive = small, poorly fitted or top-dose-only effect; inactive = no such curve, though single readings can be large or run the other way; also: potency is read from the fitted curve at half-maximal effect; the source files actives as falling curves though it sought activators and does not explain the sign; nearly all actives have a fitted effect of over 65% in size
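Purified B. subtilis ClpP, 10 microg/mL final in Tris/HCl pH8 with KCl, BSA, glycerol and Tween-20, cleaved an Abz/nitrotyrosine-quenched decapeptide. Fluorescence (ex 320, em 430) was read at 0 and 20 min at room temperature. Delta was normalized to 5.8 microM ADEP and DMSO/no-enzyme controls.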
IL1B secr inh: inflammasome signaling inhibition, IL-1 beta readout | THP-1 LPS/ATP IL-1B secretion, AlphaLISA, 16 h; stronger effect = lower value | activity change, % at 57.5 µM | hit rate 4.7% among 360,000 | AID 743279; in the data active = activity change below about -50%; inconclusive = mostly about -30% to -49%; also: % is scaled to controls: 0 for no effect and ±100 for the full control effect
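Secreted IL-1B measured by AlphaLISA bead assay after 16 h compound exposure of THP-1 cells; compounds (final up to 57.5 uM) added 1 h before LPS (250 ng/mL) and ATP (1.25 mM) stimulation; lower signal means less secretion.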
DRD3 antagonist: antagonists of human D3 dopamine receptor; AID 652054; max response, negative = inhibition, %; D3R cells, DiscoveRx beta-arrestin luminescence, antagonist mode; stronger effect = lower value; hit rate 2.5% among 360,000; P35462; in the data active = max response below about -50%; inconclusive = no clear call, values can overlap the other calls; also: % is scaled to controls: 0 for no effect and ±100 for the full control effect
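Cells expressing the human receptor were seeded at 1500 cells/well, incubated overnight at 37 degrees C in 5% CO2, then exposed to library compounds with dopamine controls for 90 minutes at 37 degrees C before luminescent detection.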
DRD3 agonist: activates the human D3 dopamine receptor. AID 652048. P35462. max activation, %. hit rate 0.58% among 410,000. D3R DiscoveRx beta-arrestin cells, luminescence, 90 min; in the data active = max activation above about 30%; also: 0% is about no effect
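Cells at 1500/well, incubated overnight, then treated with pinned compounds (dopamine as control) for 90 min at 37 degrees C. DiscoveRx reagent added for 30 - 60 minutes at room temperature; luminescence read.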
TDP1 cell noCPT: qHTS for Inhibitors of human tyrosyl-DNA phosphodiesterase 1 (TDP1): qHTS in cells in absence of CPT. hit rate 15% among 420,000. Potency, µM (doses to about 46.2 µM), for the others: at the highest dose activity change, negative = growth inhibition, most hits filed as inhibitors. DT40 Tdp1-/- hTDP1 cells, no CPT, ATP luminescence, 48 h; also: potency is read from the fitted curve at half-maximal effect; % is scaled to controls: 0 for no effect and ±100 for the full control effect; nearly all actives have a fitted effect of over 55% in size
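Camptothecin absent (DMSO only). Human TDP1-complemented DT40 knockout cells, 400 cells/well, 37 °C for minimum 48 hr; ATP measured via CellTiter-Glo, 30 min dark incubation, luminescence.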
TDP1 cell CPT: DT40-hTDP1 cell growth loss with CPT. chicken DT40 Tdp1-/-;hTDP1 cells + 20 nM CPT, ATP luminescence, 48 h. Potency, µM (titrated, usually from 46.2 µM), for inactives: at the top dose activity change, negative = growth inhibition, hits mostly inhibitors. hit rate 12% among 420,000. AID 686979; also: potency is read from the fitted curve at half-maximal effect; % is scaled to controls: 0 for no effect and ±100 for the full control effect; nearly all actives have a fitted effect of over 55% in size
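Cell growth measured by CellTiter-Glo luminescence after a minimum 48 h, 37 C compound exposure with 20 nM CPT in Tdp1-knockout DT40 cells stably expressing hTDP1, seeded 400/well; qHTS titration format.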
* = called active by the depositor; ? = inconclusive; · = no result given. Most compounds without a hit are left out; they make up all but 21% or so of the library. Unless noted, calls follow the shape of the dose curve; as a rule, active = well fitted inhibition curve with a large enough effect; inconclusive = small, poorly fitted or top-dose-only effect; inactive = flat fitted curve, though single readings scatter.

SMILES	ClpP mod	IL1B secr inh	DRD3 antagonist	DRD3 agonist	TDP1 cell noCPT	TDP1 cell CPT
COc1cc2c(cc1OC)C(COc1ccccc1OC)N(C(=O)C(C)C)CC2 (centres undefined)	·	-27	10	1	-12%	11%
N#Cc1ccc(CN2CC[C@@]3(CCCN(C(=O)c4cccc(F)c4)C3)C2)cc1	·	·	·	·	?	-1%
CCN(C)c1cc2c(c3c1ccn3C)C1CCC2C1 (centres undefined)	-9%	-14	-7	-15	?	?
Cc1ccc(-c2cc(C(=O)N3CCN(c4ccc(F)cc4)CC3)c3ccccc3n2)o1	?	-4	45	2	29µM*	?
Cc1cc(C)c2nc(-c3cccc(Cl)c3)c(C)c(C(=O)N3CCOCC3)c2c1	-7%	-82*	-6	8	?	?
CC(C)(C)c1ccc(C(=O)NC(=S)Nc2sc3c(c2C#N)CCC3)cc1	1%	?	17	6	?	?
Cc1ccc(C(=O)c2cn(Cc3cccc(Cl)c3)c3nc(C)ccc3c2=O)cc1	-4%	·	·	2	?	?
CCOc1ccccc1NC(=O)c1cc(S(=O)(=O)N2CCOCC2)cn1C	-2%	·	·	-4	-2%	5%
O=C(CCl)Nc1ccc(N=Nc2ccccc2)cc1	1%	-98*	-18	2	?	2.9µM*
CN1CCN(c2nc3c(c(=O)n(C)c(=O)n3C)n2Cc2cccc(Br)c2)CC1	-4%	?	-25	1	-7%	-23%
Cc1cc(C(=O)CSc2nnc(-c3cccs3)n2Cc2ccccc2)c(C)n1C	5%	?	-27	1	?	?
COc1cccc(CNC(=O)Cn2ncn3nc(-c4cccs4)cc3c2=O)c1OC	-9%	·	·	10	-19%	-21%
CC(Oc1ccccc1F)C(=O)NNC(=O)Cc1ccc(S(=O)(=O)N2CCOCC2)s1 (centres undefined)	-1%	1	5	8	-1%	?
CCOc1ccccc1OCC(=O)OCC(=O)c1c(N)n(CC(C)C)c(=O)n(C)c1=O	0%	6	0	15	18µM*	?
COC(=O)c1ccc(C2C(C(C)=O)=C(C)Nc3ncnn32)cc1 (centres undefined)	-3%	13	-74*	-3	-9%	2%
C[C@@H](NC(=O)CN(c1ccccc1)S(=O)(=O)N(C)C)c1ccccc1	1%	·	·	-12	·	·
CN(C(=O)Cn1cc(C(F)(F)F)ccc1=O)c1c(N)n(Cc2ccccc2)c(=O)[nH]c1=O	·	28	6	2	3%	-1%
Cc1ccc(S(=O)(=O)N2CCOCC2)cc1C(=O)OCC(=O)N1CCc2ccccc2C1	1%	17	11	7	23µM*	?
Cc1oc(=O)c(NC(=O)c2ccccc2)cc1C(=O)c1ccccc1	-1%	1	?	-1	?	?
CCN1C/C(=C\c2cc(OC)c(OC)c(OC)c2)C2=NN(c3ccccc3)C(c3cc(OC)c(OC)c(OC)c3)C2C1 (centres undefined)	0%	17	-3	-5	5.8µM*	6.5µM*
O=C(Cc1ccccc1)NCCCNC(=O)Cc1ccccc1	28µM*	10	0	0	-1%	5%
CCCCN(CC)CCNC(=O)C1CCN(c2nnc(C)c3c(C)n(-c4ccc(C)cc4)nc23)CC1	-22%	·	·	-28	21µM*	?
Cc1cccc(-c2cc3nc(C)cc(NCCCN(C)C)n3n2)c1	32µM*	-101*	?	-8	?	?
O=C(Cc1ccccc1Cl)Nc1cccc(S(=O)(=O)N2CCCCCC2)c1	0%	-52*	-6	3	-6%	-7%
COc1cccc2c(=O)c(C(=O)O)c[nH]c12	22µM*	-1	13	-4	-16%	-17%

Screening data from PubChem BioAssay.
